Measurements reported in PubChem BioAssay (NCATS).
“And” between values parts separate entries of the source, which are not always exact repeats. Equal entries are not always repeated. Inconclusive results are not listed. More than one record can exist for a structure, and the calls need not agree. The source made the active and inactive calls. Unless noted, calls come from the whole dose curve; as a rule, active = well fitted curve in the direction sought with a large enough effect; inconclusive = small, poorly fitted or top-dose-only effect, or another doubt; inactive = no such curve, though single readings can be large; an effect the other way counts as inactive or inconclusive.

Columns and labels:
[1] = Primary qHTS for inhibitors of La Crosse Virus (LACV) - induced cell death in SH-SY5Y cells (AID 1508616);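 note: top concentration of the series differs between compounds; 0% = infected DMSO wells and 100% = uninfected DMSO wells; higher means more rescue of cells from virus-induced death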
Method in brief: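 SH-SY5Y cells (6000/well) plated 24 h, then given compounds by pin transfer and LACV at 0.01 MOI for 6 days at 37C. Viability measured by ATPLite luminescence, normalized to infected DMSO and uninfected DMSO.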

[2] = target: Calcium and integrin-binding protein 1 (Homo sapiens) (UniProt Q99828); experiment: Primary qHTS for Identification of Calcium Integrin Binding Protein 1 (CIB1) Competitor (AID 1508620);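 note: GST tagged CIB1 binding a fluorescein labelled alphaIIb integrin peptide tracer; top concentration of the series differs between compounds; % is set by controls: 0 for no effect and ±100 for the full control effect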
Chain of Calcium and integrin-binding protein 1 (Homo sapiens) (Q99828 whole entry, looked up): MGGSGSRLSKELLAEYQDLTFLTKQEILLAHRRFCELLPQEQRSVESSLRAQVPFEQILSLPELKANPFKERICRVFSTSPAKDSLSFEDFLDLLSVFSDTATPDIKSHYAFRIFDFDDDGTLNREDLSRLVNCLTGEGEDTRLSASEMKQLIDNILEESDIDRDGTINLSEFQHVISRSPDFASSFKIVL
Method in brief: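 CIB1-GST (1 uM final) and compound incubated 15 min at room temperature before adding FITC-alphaIIb peptide tracer (100 nM final). Competition for binding read by fluorescence polarization (ex 480, em 540) after another 15 min at room temperature.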

[3] = Primary qHTS for small molecule stabilizers of the endoplasmic reticulum resident proteome: Secreted ER Calcium Modulated Protein (SERCaMP) assay (AID 1508630); note: % is set by controls: 0 for no effect and ±100 for the full control effect
Method in brief: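 GLuc-SERCaMP-expressing SH-SY5Y cells, pretreated 16 h with compound, are challenged with thapsigargin to empty ER calcium stores; after 4 h, coelenterazine is added directly to the medium and luminescence is imaged.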

[4] = A High-Content qHTS Against Drug Library for the Identification of Small Molecules that Inhibit DYT1 Early Onset Primary Dystonia-Associated Cell Pathology (AID 1645839; calls by dose curve; note: series mostly up to about 46 µM)
Method in brief: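 In this high-content image screen, delE TorsinA mislocalization in inducible Flp-In 293 cells is scored as %pathology, with cell count serving as the counterscreen. Compound exposure lasts 48 h under tetracycline induction in reduced-serum medium.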

[5] = target: Cytochrome P450 2D6 (Homo sapiens) (UniProt P10635); experiment: Cytochrome P450 family 2 subfamily D member 6 (CYP2D6) small molecule antagonists: luciferase biochemical (cell-free) qHTS assay (AID 1645840; active = well fitted curve in the direction sought with a large enough effect in the repeat runs; an effect the other way counts as inactive or inconclusive; note: nearly all actives have a fitted effect of over 55% in size; note: potency is the fitted concentration of half-maximal effect)
Chain of Cytochrome P450 2D6 (Homo sapiens) (P10635 whole entry, looked up): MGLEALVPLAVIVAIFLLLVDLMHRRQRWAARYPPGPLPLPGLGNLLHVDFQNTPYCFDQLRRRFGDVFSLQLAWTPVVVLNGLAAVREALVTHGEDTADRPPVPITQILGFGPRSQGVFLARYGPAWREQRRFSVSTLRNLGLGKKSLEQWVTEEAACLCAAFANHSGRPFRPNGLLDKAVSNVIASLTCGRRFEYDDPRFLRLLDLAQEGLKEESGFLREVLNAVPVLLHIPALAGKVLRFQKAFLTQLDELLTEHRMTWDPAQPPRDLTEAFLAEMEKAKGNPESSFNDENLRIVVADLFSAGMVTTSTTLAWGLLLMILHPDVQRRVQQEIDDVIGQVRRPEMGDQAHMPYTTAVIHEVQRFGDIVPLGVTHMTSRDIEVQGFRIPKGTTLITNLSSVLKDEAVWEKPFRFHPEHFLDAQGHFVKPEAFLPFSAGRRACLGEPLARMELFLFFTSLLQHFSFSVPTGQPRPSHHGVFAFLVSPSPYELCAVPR
Method in brief: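 P450-Glo luminescent screen: recombinant CYP2D6 enzyme–proluciferin substrate mix preincubated with compound 10 min at room temperature, then NADPH regeneration added for 1 h at room temperature. Detection reagent added for 20 min; luciferin light read as relative luminescence units.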

[6] = target: Cytochrome P450 3A4 (Homo sapiens) (UniProt P08684); experiment: Cytochrome P450 family 3 subfamily A member 4 (CYP3A4) small molecule antagonists: luciferase qHTS assay (AID 1645841; active = well fitted curve in the direction sought with a large enough effect in the repeat runs; an effect the other way counts as inactive or inconclusive; note: potency is the fitted concentration of half-maximal effect; nearly all actives have a fitted effect of over 45% in size)
Chain of Cytochrome P450 3A4 (Homo sapiens) (P08684 whole entry, looked up): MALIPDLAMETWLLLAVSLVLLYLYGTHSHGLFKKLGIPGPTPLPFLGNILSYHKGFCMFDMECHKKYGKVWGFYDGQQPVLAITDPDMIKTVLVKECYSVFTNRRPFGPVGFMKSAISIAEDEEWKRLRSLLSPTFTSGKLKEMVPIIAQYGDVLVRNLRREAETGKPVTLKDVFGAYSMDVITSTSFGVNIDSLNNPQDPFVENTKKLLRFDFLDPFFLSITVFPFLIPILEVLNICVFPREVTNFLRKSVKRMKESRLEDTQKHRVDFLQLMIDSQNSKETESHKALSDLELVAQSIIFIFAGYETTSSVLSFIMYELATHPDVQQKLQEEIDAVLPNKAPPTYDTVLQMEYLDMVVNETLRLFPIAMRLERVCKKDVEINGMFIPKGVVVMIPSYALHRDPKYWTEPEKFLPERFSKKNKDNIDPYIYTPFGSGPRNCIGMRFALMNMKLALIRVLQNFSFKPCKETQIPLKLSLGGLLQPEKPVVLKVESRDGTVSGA
Method in brief: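 Luminescent CYP3A4 activity readout: compounds plus enzyme-substrate mix 10 min at room temperature, reaction started with NADPH regenerating system for 1 h, stopped with detection reagent, read after 20 min. Ketoconazole served as control.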

[7] = Primary qHTS for inhibitors of nuclear receptor binding SET domain protein 2 (NSD2) in an isogenic RCH-ACV NSD2 p.E1099K mutant (9B) (AID 1645876); note: nearly all actives have a fitted effect of over 70% in size; note: potency is the fitted concentration of half-maximal effect
[8] = Primary qHTS for inhibitors of nuclear receptor binding SET domain protein 2 (NSD2) in an RCH-ACV wild type WT cells (2C) (AID 1645877); note: nearly all actives have a fitted effect of over 70% in size; note: potency is the fitted concentration of half-maximal effect
[9] = target: Cytochrome P450 2C9 (Homo sapiens) (UniProt P11712); experiment: Cytochrome P450 family 2 subfamily C member 9 (CYP2C9) small molecule antagonists: luciferase biochemical (cell-free) qHTS assay (AID 1645842; active = well fitted curve in the direction sought with a large enough effect in the repeat runs; an effect the other way counts as inactive or inconclusive; note: nearly all actives have a fitted effect of over 55% in size; note: potency is the fitted concentration of half-maximal effect)
Chain of Cytochrome P450 2C9 (Homo sapiens) (P11712 whole entry, looked up): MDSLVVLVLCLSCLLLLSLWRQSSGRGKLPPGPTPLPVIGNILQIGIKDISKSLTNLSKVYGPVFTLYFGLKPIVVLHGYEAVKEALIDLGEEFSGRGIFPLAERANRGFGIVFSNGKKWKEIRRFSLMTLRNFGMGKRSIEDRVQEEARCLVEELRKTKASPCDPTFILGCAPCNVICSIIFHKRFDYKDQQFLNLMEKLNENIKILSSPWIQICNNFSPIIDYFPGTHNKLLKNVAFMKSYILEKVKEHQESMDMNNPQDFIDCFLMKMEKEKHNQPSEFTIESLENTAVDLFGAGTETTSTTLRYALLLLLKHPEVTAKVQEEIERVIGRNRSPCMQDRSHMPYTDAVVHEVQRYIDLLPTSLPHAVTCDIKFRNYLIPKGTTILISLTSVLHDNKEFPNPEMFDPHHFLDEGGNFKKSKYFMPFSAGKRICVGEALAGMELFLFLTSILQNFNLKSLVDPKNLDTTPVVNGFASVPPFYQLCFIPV
Method in brief: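 Luminescence, after 20 min with luciferin detection reagent, reflected CYP2C9 turnover during a 1 h NADPH-driven reaction at 37C. Enzyme-substrate mix contained 0.4% bovine serum albumin and was preincubated with compound 10 min at room temperature.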

[10] = Counterscreen qHTS for small molecule stabilizers of the endoplasmic reticulum resident proteome: GLuc-NoTag assay (AID 1508627);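 note: SH-SY5Y cells given compound then 100 nM thapsigargin to empty ER calcium; series mostly up to about 76 µM; 0% = thapsigargin alone and -100% = DMSO vehicle control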
Method in brief: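 Luminescence of Gaussia luciferase secreted into the medium (coelenterazine, 0.07x final, unlysed cells) was the read-out. Human SH-SY5Y neuroblastoma cells constitutively secreting untagged GLuc received compound for 19 h, then 100 nM thapsigargin for 4 h.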

[11] = Confirmatory qHTS for small molecule stabilizers of the endoplasmic reticulum resident proteome: Secreted ER Calcium Modulated Protein (SERCaMP) assay (AID 1508628); note: series mostly up to about 76 µM; % is set by controls: 0 for no effect and ±100 for the full control effect; nearly all actives have a fitted effect of over 40% in size
Method in brief: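 SH-SY5Y cells stably expressing GLuc-SERCaMP, treated 16 h with compound (primary 1.53, 7.67, 38.3 uM; confirmation 11 concentrations, up to 76.6 uM), then 100 nM thapsigargin for 4 h. Secreted Gaussia luciferase in medium read by coelenterazine luminescence.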

[12] = Cell Viability qHTS for small molecule stabilizers of the endoplasmic reticulum resident proteome (AID 1508629); conditions: cell viability counter-screen, 100 nM thapsigargin for final 4 h;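 note: human SH-SY5Y neuroblastoma cells carrying the GLuc-SERCaMP reporter; compound exposure about 46 h in total before the viability read; % is set by controls: 0 for no effect and ±100 for the full control effect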
[13] = target: Calcium and integrin-binding protein 1 (Homo sapiens) (UniProt Q99828); experiment: Validation qHTS for Identification of Calcium Integrin Binding protein 1 (CIB1) Competitor (AID 1508618); note: % is set by controls: 0 for no effect and ±100 for the full control effect
Method in brief: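 Displacement of FITC-alphaIIb peptide (100 nM) from CIB1-GST (1 uM) is monitored by polarization in quantitative HTS format; buffer carries 5 mM CaCl2 and 125 mM NaCl at pH 7.4, incubations are at room temperature.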

[14] = target: Papain (Carica papaya) (UniProt P00784); experiment: Primary qHTS assay for inhibitors of the protease papain (AID 1645873)
Chain of Papain (Carica papaya) (P00784 whole entry, looked up): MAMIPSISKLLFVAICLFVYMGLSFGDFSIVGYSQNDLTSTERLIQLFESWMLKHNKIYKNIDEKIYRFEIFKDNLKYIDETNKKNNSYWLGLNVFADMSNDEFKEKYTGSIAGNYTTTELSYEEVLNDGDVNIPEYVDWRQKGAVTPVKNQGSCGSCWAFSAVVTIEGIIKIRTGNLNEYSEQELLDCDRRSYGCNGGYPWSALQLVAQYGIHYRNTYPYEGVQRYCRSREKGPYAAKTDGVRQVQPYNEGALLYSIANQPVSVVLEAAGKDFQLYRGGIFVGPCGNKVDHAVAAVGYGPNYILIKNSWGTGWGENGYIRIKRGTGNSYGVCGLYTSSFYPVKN

[15] = target: Rap guanine nucleotide exchange factor 3 (Homo sapiens) (UniProt O95398); experiment: Confirmatory qHTS for agonist of cAMP-regulated guanine nucleotide exchange factor 3 (EPAC1) (AID 1645881);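 note: EPAC1 catalysed release of BODIPY-GDP from Rap1B seen as fluorescence loss; 100% = effect of cAMP agonist control; nearly all actives have a fitted effect of over 75% in size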
Chain of Rap guanine nucleotide exchange factor 3 (Homo sapiens) (O95398 whole entry, looked up): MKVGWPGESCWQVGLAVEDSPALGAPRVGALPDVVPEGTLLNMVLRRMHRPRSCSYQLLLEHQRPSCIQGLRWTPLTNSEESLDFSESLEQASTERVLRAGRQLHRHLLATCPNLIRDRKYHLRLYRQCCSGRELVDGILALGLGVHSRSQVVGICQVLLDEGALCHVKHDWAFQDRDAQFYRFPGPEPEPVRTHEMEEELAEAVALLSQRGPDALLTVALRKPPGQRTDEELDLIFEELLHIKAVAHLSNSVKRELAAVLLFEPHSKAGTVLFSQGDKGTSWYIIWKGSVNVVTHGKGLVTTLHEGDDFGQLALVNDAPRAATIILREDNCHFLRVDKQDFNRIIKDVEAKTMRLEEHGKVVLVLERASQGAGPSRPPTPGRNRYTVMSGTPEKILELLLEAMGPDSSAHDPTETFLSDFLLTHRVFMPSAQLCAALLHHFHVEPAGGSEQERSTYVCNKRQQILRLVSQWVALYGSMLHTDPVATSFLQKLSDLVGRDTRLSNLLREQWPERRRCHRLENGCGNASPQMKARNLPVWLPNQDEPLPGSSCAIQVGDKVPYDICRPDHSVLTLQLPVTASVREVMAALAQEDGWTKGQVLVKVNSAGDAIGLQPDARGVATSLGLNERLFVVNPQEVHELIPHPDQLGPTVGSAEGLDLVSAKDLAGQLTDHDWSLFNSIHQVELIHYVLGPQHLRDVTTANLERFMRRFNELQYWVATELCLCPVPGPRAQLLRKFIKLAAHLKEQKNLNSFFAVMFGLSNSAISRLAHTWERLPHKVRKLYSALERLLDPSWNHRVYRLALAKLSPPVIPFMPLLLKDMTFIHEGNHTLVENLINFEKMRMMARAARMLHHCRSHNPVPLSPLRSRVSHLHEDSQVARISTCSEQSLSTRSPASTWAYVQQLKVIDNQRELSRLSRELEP

[16] = target: Rap guanine nucleotide exchange factor 4 (Homo sapiens) (UniProt Q8WZA2); experiment: Confirmatory qHTS for agonist of cAMP-regulated guanine nucleotide exchange factor 4 (EPAC2) (AID 1645884);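 note: nucleotide exchange releases bodipy-GDP from Rap1 and this lowers its fluorescence; % is set by controls: 0 for no effect and ±100 for the full control effect; nearly all actives have a fitted effect of over 65% in size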
Chain of Rap guanine nucleotide exchange factor 4 (Homo sapiens) (Q8WZA2 whole entry, looked up): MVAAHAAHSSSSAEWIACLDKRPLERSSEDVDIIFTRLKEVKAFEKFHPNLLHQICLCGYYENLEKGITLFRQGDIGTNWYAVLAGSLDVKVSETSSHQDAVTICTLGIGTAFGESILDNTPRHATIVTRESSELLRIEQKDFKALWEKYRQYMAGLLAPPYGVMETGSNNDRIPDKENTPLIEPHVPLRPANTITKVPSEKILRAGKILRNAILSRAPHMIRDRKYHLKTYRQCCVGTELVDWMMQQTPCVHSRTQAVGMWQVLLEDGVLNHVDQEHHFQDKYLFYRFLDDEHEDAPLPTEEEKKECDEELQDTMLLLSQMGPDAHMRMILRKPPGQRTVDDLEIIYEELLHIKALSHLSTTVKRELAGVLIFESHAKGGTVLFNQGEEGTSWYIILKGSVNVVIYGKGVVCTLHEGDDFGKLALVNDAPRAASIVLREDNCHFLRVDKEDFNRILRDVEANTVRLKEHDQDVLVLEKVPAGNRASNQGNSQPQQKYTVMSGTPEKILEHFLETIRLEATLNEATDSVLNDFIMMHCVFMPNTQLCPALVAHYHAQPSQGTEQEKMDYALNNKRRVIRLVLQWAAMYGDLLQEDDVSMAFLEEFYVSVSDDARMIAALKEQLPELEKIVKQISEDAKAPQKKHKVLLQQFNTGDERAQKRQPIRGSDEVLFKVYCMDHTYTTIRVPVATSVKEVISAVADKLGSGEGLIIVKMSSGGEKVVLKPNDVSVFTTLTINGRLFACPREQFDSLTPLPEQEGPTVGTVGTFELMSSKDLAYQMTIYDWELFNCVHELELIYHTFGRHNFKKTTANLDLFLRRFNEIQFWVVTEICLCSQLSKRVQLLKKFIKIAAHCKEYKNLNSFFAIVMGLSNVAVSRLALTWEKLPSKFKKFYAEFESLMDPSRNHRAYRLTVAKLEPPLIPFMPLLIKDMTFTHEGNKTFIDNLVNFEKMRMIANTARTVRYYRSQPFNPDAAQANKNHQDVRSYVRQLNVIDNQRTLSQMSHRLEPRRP

[17] = target: Rap guanine nucleotide exchange factor 4 (Homo sapiens) (UniProt Q8WZA2); experiment: Confirmatory qHTS for antagonist of cAMP-regulated guanine nucleotide exchange factor 4 (EPAC2) (AID 1645885); note: potency is the fitted concentration of half-maximal effect; nearly all actives have a fitted effect of over 25% in size
[18] = target: Calcium and integrin-binding protein 1 (Homo sapiens) (UniProt Q99828); experiment: Confirmatory qHTS for Identification of Calcium Integrin Binding Protein 1 (CIB1) Competitor (AID 1508617); note: % is set by controls: 0 for no effect and ±100 for the full control effect; nearly all actives have a fitted effect of over 65% in size
Method in brief: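 Confirmatory qHTS measures displacement of a FITC-alphaIIb peptide (100 nM) from CIB1-GST (1 uM) by fluorescence polarization. Calcium-containing HEPES buffer, pH 7.4; two 15 min room-temperature incubations.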

CC(c1cc2ccccc2s1)N(O)C(N)=O (centres undefined)
inactive: outcome [1] | outcome [2] | Potency [3] | Potency [4] | Potency [5] | Potency [7] | Potency [8]
active: Potency [6] 13.8 µM

CCCc1nc2c(C)cc(-c3nc4ccccc4n3C)cc2n1Cc1ccc(-c2ccccc2C(=O)O)cc1
active: Potency [9] 8.71 µM
inactive: outcome [1] | outcome [2] | Potency [3] | Potency [7] | Potency [8]

CCN(CC)CCCC(C)Nc1ccnc2cc(Cl)ccc12 (centres undefined)
inactive: outcome [1] | Potency [10] | Potency [11] | max response [12] -9.95% | Potency [4] | Potency [7] | Potency [8]

C#Cc1cccc(Nc2ncnc3cc(OCCOC)c(OCCOC)cc23)c1
active: Potency [7] 8.41 µM | Potency [8] 9.44 µM
inactive: outcome [1] | outcome [2] | Potency [3] | Potency [4] | Potency [5] | Potency [9]

CCc1cncnc1N1CCN(Cc2nc3ccc(C(F)(F)F)cc3[nH]2)CC1
active: Potency [5] 0.107 µM | Potency [9] 0.477 µM
inactive: Potency [13] | outcome [2] | Potency [3] | Potency [14]

CN1CCN(CCCN2c3ccccc3Sc3ccc(C(F)(F)F)cc32)CC1
active: Potency [7] 18.8 µM and 16.6 µM | Potency [8] 23.7 µM and 16.6 µM | Potency [17] 24.8 µM and 44.1 µM
inactive: outcome [1] | Potency [3] | Potency [14] | outcome [15] | outcome [16]

O=NN(CCCl)C(=O)NCCCl
inactive: outcome [1] | Potency [13] | outcome [2] | Potency [3] | Potency [14] | Potency [7] | Potency [8]

O=C1CCCC2=C1C(c1[nH]ncc1Cl)N=C(Nc1nc3ccccc3o1)N2 (centres undefined)
inactive: Potency [18] | outcome [2] | Potency [3] | Potency [7]

Cc1ccc(-n2nc(C(C)(C)C)cc2NC(=O)Nc2ccc(OCCN3CCOCC3)c3ccccc23)cc1
inactive: outcome [1] | outcome [2] | Potency [3]
active: Potency [5] 4.9 µM | Potency [9] 9.77 µM | Potency [8] 21.1 µM
23.7 µM (active) and inactive: Potency [7]

CNC(=O)c1ccccc1Sc1ccc2c(/C=C/c3ccccn3)n[nH]c2c1
inactive: Potency [4]

Nc1nccc(-c2ccc3noc(-c4ccc(Cl)cc4)c3c2)n1
inactive: outcome [2] | Potency [3] | Potency [7]

CCN(CC)CCCC(C)Nc1nc(C)cc(Nc2ccc3nc(C)cc(N)c3c2)n1 (centres undefined)
inactive: outcome [2] | Potency [3] | Potency [9]

N#CC[C@H](C1CCCC1)n1cc(-c2ncnc3[nH]ccc23)cn1
inactive: outcome [2] | Potency [3]
active: Potency [7] 16.3 µM and 9.34 µM

O=C(Nc1ccc(F)c(C(F)(F)F)c1)Nc1nnc(-c2ccncc2)s1
inactive: outcome [2] | Potency [3] | Potency [7]

CCn1c(-c2nonc2N)nc2cnc(Oc3cccc(NC(=O)c4ccc(OCCN5CCOCC5)cc4)c3)cc21
inactive: outcome [2] | Potency [3]
active: Potency [7] 3.26 µM and 662 nM

N#Cc1ccc(C(c2ccc(C#N)cc2)n2cncn2)cc1
inactive: outcome [2] | Potency [3] | Potency [5] | Potency [7]

CC(C)(C)OC(=O)CN(Cc1ccc(Cl)cc1)Cc1ccc([N+](=O)[O-])s1
inactive: outcome [2] | Potency [3] | Potency [7]
